A selection: hits, their analogues and other compounds. The true share with any hit is near 2.4%.
C diff growth = inhibitors of Clostridium difficile growth. growth activity, negative = inhibition, % at 16 µg/mL (by protocol). Clostridium difficile clinical isolate growth, OD600, 24 h; hits give low values. 86,000 compounds, 0.25% hits;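 active = mean growth activity at or below -80% and every replicate also at or below -80%; inconclusive = mean at or below -80% but some replicate above -80%; inactive = mean growth activity above -80%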;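 also: 0% = DMSO wells and -100% = levofloxacin 16 µg/mL wells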
Pf Dd2 inh = blocks growth of Plasmodium falciparum Dd2 parasites; P. falciparum Dd2 growth, SYBR Green, 72 h; hits give low values; activity change, % at 10 µM; 94,000 compounds, 2.3% hits; in the data active = activity change below about -80%; inconclusive = no clear call, values can overlap the other calls
* = called active by the depositor; u = inconclusive; x = no result given.

SMILES	C diff growth	Pf Dd2 inh
COc1ccc(NC(=O)N(C)C[C@@H]2OCc3ccccc3-c3c(n(C)c4ccccc34)C(=O)N([C@H](C)CO)C[C@@H]2C)c(OC)c1	6.7	30.3
Cc1ccccc1S(=O)(=O)N(C)C[C@H]1OCc2ccccc2-c2ccccc2C(=O)N([C@H](C)CO)C[C@H]1C	-2.2	-85.6*
COc1cccc(C#Cc2cnc3c(c2)C(=O)N([C@H](C)CO)C[C@H](C)[C@H](CN(C)C(=O)C2CCOCC2)O3)c1	-0.7	-13.2
Cc1noc(C)c1S(=O)(=O)Nc1ccc2c(c1)C(=O)N([C@@H](C)CO)C[C@@H](C)[C@@H](CN(C)CC1CC1)OCCCC[C@@H](C)O2	-3.1	-36.6
Cc1ccc(S(=O)(=O)N(C)C[C@@H]2Oc3ccc(NC(=O)Nc4cccc5ccccc45)cc3C(=O)N([C@@H](C)CO)C[C@H]2C)cc1	x	-25.8
C[C@H](CO)N1C[C@H](C)[C@@H](CN(C)Cc2ccc3c(c2)OCO3)Oc2ccc(NC(=O)Nc3ccc4c(c3)OCO4)cc2CC1=O	7.7	-91.2*
C[C@@H]1CN([C@H](C)CO)C(=O)c2ccccc2-c2ccccc2CO[C@H]1CN(C)C(=O)Nc1cccc(C(F)(F)F)c1	-12.0	-87.2*
COc1ccc(CN(C)C[C@@H]2Oc3c(NC(=O)c4ccc(-c5nccs5)cc4)cccc3C(=O)N([C@@H](C)CO)C[C@H]2C)cc1	-15.9	-89.7*
C[C@@H]1CCCCO[C@H](CN(C)Cc2ccc(C(F)(F)F)cc2)[C@@H](C)CN([C@H](C)CO)C(=O)c2cc(NC(=O)CCCN(C)C)ccc2O1	4.6	-54.0
CO[C@@H]1CN(C)C(=O)c2cc(NC(=O)NC(C)C)ccc2OC[C@H](C)NC[C@H]1C	-13.0	30.0
COc1ccc2c3c([nH]c2c1)[C@@H](CO)N(C(=O)Nc1ccc(F)cc1)CC31CCN(C(=O)c2ccccn2)CC1	-4.4	-75.7
COc1cccc(CN2CCCCN3[C@H](C2)[C@@H](c2ccc(C#Cc4cccnc4)cc2)[C@@H]3CO)c1	-1.7	-71.2
CO[C@@H]1CN(C)C(=O)c2cc(NC(=O)c3ccccc3F)ccc2OC[C@H](C)N(C(=O)c2ccccc2F)C[C@@H]1C	x	-83.0*
COc1ccc(S(=O)(=O)N(C)C[C@H]2OCc3ccccc3-c3c(n(C)c4ccccc34)C(=O)N([C@H](C)CO)C[C@H]2C)cc1	x	-72.2
C[C@@H]1CN([C@@H](C)CO)S(=O)(=O)c2ccc(-c3ccc(C(=O)N(C)C)cc3)cc2O[C@@H]1CN(C)Cc1ccc2c(c1)OCO2	3.0	-47.8
COc1ccc(CN(C)C[C@H]2OCCCC[C@@H](C)Oc3ccc(NC(=O)Nc4c(C)noc4C)cc3C(=O)N([C@H](C)CO)C[C@H]2C)cc1	-4.9	-47.0
C[C@H](CO)N1C[C@H](C)[C@@H](CN(C)C(=O)Nc2cccc3ccccc23)OCCCC[C@H](C)Oc2ccc(NC(=O)c3ccccc3)cc2C1=O	0.2	-5.9
C[C@@H]1CN([C@@H](C)CO)C(=O)c2c(c3ccccc3n2C)-c2ccccc2CO[C@@H]1CN(C)Cc1cccc(C(F)(F)F)c1	23.4	-90.5*
COc1cccc(C#Cc2ccc([C@H]3[C@@H](CO)N(C(=O)C4CCC4)[C@H]3C#N)cc2)c1	-0.8	-85.6*
Cc1noc(C)c1S(=O)(=O)Nc1ccc2c(c1)CC(=O)N([C@H](C)CO)C[C@@H](C)[C@H](CN(C)Cc1ccc(C(=O)Nc3ccccc3N)cc1)O2	2.9	-43.1
C[C@@H]1CN([C@@H](C)CO)S(=O)(=O)c2ccc(-c3cncnc3)cc2O[C@H]1CN(C)C(=O)C1CCCCC1	-2.2	14.1
COc1ccc(C#Cc2ccc3c(c2)[C@H]2[C@H](CCN2C(=O)c2ccccc2F)[C@H](CO)N3C)cc1	x	-70.6
C[C@H]1CN([C@@H](C)CO)C(=O)c2c(c3ccccc3n2C)-c2ccccc2CO[C@H]1CN(C)Cc1ccc(C(F)(F)F)cc1	16.7	u
COc1ccc2c3c(n(C)c2c1)[C@H](CO)N(C(=O)C1CCCC1)CC31CN(C(=O)Nc2cccc(F)c2)C1	4.9	-57.4
COc1ccc(CN(C)C[C@H]2Oc3c(NC(=O)c4ccc(-c5nccs5)cc4)cccc3C(=O)N([C@@H](C)CO)C[C@H]2C)cc1	0.9	-81.8*
SMILES	C diff growth	Pf Dd2 inh
COc1ccc(C#Cc2cnc3c(c2)C(=O)N([C@H](C)CO)C[C@H](C)[C@H](CN(C)S(=O)(=O)c2ccc(C)cc2)O3)cc1OC	-4.9	-85.2*
O=C(Cc1ccncc1)N1CC(=O)N2[C@H](CO)[C@H](c3ccc(Br)cc3)[C@@H]2C1	8.6	44.1
COc1ccc(S(=O)(=O)Nc2ccc3c(c2)C(=O)N([C@H](C)CO)C[C@@H](C)[C@@H](CN(C)S(=O)(=O)c2ccc(OC)cc2)O3)cc1	1.8	11.6
COc1ccc(S(=O)(=O)Nc2ccc3c(c2)C(=O)N([C@H](C)CO)C[C@@H](C)[C@H](CN(C)C)OCCCC[C@@H](C)O3)cc1	-1.6	6.3
C[C@@H]1CN([C@H](C)CO)C(=O)c2cc(/C=C/c3ccccc3)cnc2O[C@@H]1CN(C)C(=O)C1CC1	3.2	-86.0*
C[C@@H]1CN([C@@H](C)CO)S(=O)(=O)c2ccc(-c3cccnc3)cc2O[C@H]1CN(C)C(=O)NC1CCCCC1	1.0	-9.2
C[C@@H]1CN([C@H](C)CO)C(=O)c2c(c3ccccc3n2C)-c2ccccc2CO[C@@H]1CN(C)C(=O)Nc1cccc(C(F)(F)F)c1	-3.8	-84.0*
C[C@@H]1CN([C@H](C)CO)C(=O)Cc2cc(NS(=O)(=O)c3ccc(Cl)cc3)ccc2O[C@@H]1CN(C)Cc1ccc(C(=O)Nc2ccccc2N)cc1	11.4	-84.9*
CO[C@H]1CN(C)C(=O)c2cc(NC(=O)c3ccccc3F)ccc2OC[C@H](C)N(C(=O)c2ccccc2F)C[C@@H]1C	x	-9.2
C[C@H]1CN([C@@H](C)CO)C(=O)c2cc(C#Cc3cccnc3)cnc2O[C@H]1CN(C)Cc1ccccc1	x	-58.7
CN(C)C(=O)c1cccc(-c2ccc([C@@H]3[C@@H](C#N)N(C(=O)C4CCCC4)[C@@H]3CO)cc2)c1	-4.4	-27.6
CCN(C[C@@H]1N[C@@H](CO)[C@H]1c1ccc(-c2ccc(F)cc2)cc1)C(=O)CN(C)C	-3.3	-80.5*
COc1ccc2c3c(n(C)c2c1)[C@H](CO)N(Cc1cccc(F)c1)CC31CCN(C(=O)Cc2ccccc2)CC1	6.8	-82.8*
COc1ccccc1C(=O)Nc1ccc2c(c1)OC[C@@H](C)N(C(C)=O)C[C@H](C)[C@@H](OC)CN(C)C2=O	x	-19.7
C[C@H](CO)N1C[C@H](C)[C@H](CN(C)Cc2cccc(C(F)(F)F)c2)OCc2ccccc2-c2ccccc2C1=O	9.3	-74.6
CCCC(=O)N1CC2(CCN(C(=O)C3CCC3)CC2)c2c(n(C)c3cc(OC)ccc23)[C@@H]1CO	-2.5	-57.6
C[C@@H]1CCCCO[C@H](CN(C)CC2CCCCC2)[C@H](C)CN([C@@H](C)CO)C(=O)c2cc(NC(=O)Nc3ccc(F)cc3)ccc2O1	-1.4	-79.8

Screening results as filed in PubChem BioAssay.
